Most compounds without a hit are left out; they make up all but 2.8% or so of the library.
ATXN viability = reduces viability in counter-screen for ATXN expression inhibitors; S2 cells (HEK-293 line with an ATXN2-luciferase reporter) viability, CellTiter-Fluor protease fluorescence, 24 h; Potency, µM (highest dose often 56.7 µM), most hits filed as cytotoxic; 400,000 compounds, 0.49% hits; further: potency means the concentration at half of the fitted maximal effect; nearly all actives have a fitted effect of over 40% in size
HepG2 tox-1 = HepG2 cytotoxicity, counter-screen for TGF-b inhibitors; Potency, µM (highest dose often 46.1 µM), inactives show at the highest dose activity change, negative = cytotoxicity, actives largely listed as cytotoxic; AID 588856; HepG2 CAGA-GFP viability, ATP luminescence, 18 h; 410,000 compounds, 0.76% hits; further: potency means the concentration at half of the fitted maximal effect
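HepG2 CAGA-GFP cells (1000/well, DMEM with 1% FBS) received compound, then TGF-beta at 500 pg/mL final, and were incubated 18 hours at 37 degrees C. Viability was read by CellTiter-Glo luminescence. Media-only wells were set as complete cell-killing and DMSO as no toxicity.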
TGFb inhibitor = inhibitors of TGF-b signaling. HepG2 CAGA-GFP TGF-b/SMAD3 reporter, GFP fluorescence, 18 h; TGF-beta stimulated, 500 pg/mL final. Potency, µM (top dose mostly 46.1 µM), without a hit: at the highest dose activity, negative = inhibition, most hits filed as inhibitors. 410,000 compounds, 1.2% hits; further: potency means the concentration at half of the fitted maximal effect; on the % scale 0 is the no-effect control and ±100 the full control effect; nearly all actives have a fitted effect of over 65% in size
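Read-out: total well GFP (ex488/em500-530) summed from mean per-cell fluorescence. Cells: HEPG2 CAGA-GFP, 1% FBS DMEM, 18 h at 37 degrees C with 500 pg/mL final TGF-beta. Unstimulated wells served as the full-inhibition control; stimulated DMSO wells = 0%.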
ATXN2 expr inh = reduces ATXN2 reporter expression in HEK-293 cells. Potency, µM (doses to about 57 µM), inactives show at the top dose activity change, negative = inhibition, most hits filed as inhibitors. HEK-293 ATXN2-luciferase reporter, luminescence, 24 h. AID 1745845. 360,000 compounds, 0.72% hits; further: potency means the concentration at half of the fitted maximal effect; on the % scale 0 is the no-effect control and ±100 the full control effect; nearly all actives have a fitted effect of over 55% in size
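qHTS (up to 57 uM final) was run with 24 h compound exposure of reporter cells at 37 °C. Each well was multiplexed: SteadyGlo luminescence measured ATXN2-luciferase expression after a fluorogenic Gly-Phe-AFC viability readout (25 uM final).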
Six1-Eya2 inh = inhibitors of human Six1/Eya2 interaction. Q15475+O00167. AlphaScreen GST-Six1/His-Eya2 binding, biochemical; hits give low values. activity change, % (no concentration beside the values). 360,000 compounds, 0.56% hits. AID 651725; in the data active means activity change below about -65%; inconclusive means mostly about -30% to -63%; further: on the % scale 0 is the no-effect control and ±100 the full control effect
Target sequence (O00167 whole entry, looked up): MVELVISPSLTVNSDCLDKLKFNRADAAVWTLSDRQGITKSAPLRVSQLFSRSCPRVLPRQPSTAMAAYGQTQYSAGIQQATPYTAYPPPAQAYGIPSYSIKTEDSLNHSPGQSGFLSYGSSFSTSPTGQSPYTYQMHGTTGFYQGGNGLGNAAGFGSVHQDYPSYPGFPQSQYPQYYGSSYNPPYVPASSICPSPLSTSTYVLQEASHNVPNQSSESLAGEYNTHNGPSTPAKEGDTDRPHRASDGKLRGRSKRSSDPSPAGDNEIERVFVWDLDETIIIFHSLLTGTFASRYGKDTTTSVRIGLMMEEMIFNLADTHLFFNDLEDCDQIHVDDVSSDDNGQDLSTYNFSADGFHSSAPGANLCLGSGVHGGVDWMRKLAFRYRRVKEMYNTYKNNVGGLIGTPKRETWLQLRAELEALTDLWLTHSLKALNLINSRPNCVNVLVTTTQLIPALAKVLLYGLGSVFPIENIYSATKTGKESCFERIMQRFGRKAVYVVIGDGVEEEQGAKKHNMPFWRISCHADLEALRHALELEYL
Target sequence (Q15475 whole entry, looked up): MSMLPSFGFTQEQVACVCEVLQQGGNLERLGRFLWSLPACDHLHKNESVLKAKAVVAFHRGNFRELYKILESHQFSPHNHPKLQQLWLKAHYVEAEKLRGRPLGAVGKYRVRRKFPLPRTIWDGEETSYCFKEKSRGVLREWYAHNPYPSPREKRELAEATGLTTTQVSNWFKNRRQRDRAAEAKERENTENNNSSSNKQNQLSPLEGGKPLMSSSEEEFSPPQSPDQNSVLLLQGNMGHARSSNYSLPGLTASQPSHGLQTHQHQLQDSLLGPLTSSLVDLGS
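Compounds are tested against tagged Six1 and Eya2 proteins bridged by glutathione donor and nickel acceptor beads; after a one-hour incubation at 37 °C without light, AlphaScreen emission is recorded.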
CtBP-E1A inh = blocks the CtBP interaction with E1A | AlphaScreen GST-E1A/His-CtBP binding, 1536-well; hits give low values | activity change, % (concentration not given with the values) | 340,000 compounds, 0.49% hits | AID 651724; in the data active means activity change below about -65%; inconclusive means mostly about -30% to -63%; further: on the % scale 0 is the no-effect control and ±100 the full control effect
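AlphaScreen with 125 nM GST-E1A and 125 nM His-CtBP (5X stocks) in Tris pH 8.0, 300 mM NaCl, BSA, Tween 20, TCEP. Compounds preincubated 2 h at 37 deg C, then glutathione donor/nickel acceptor beads added for 1 h at 37 deg C in dark.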
TGFb CAGA inh = confirmation of TGF-b signaling inhibitors in HepG2 reporter cells | shares compounds with TGFb inhibitor | HepG2 CAGA-GFP TGF-b reporter, GFP fluorescence, 18 h; cells stimulated with TGF-beta, 500 pg/mL | AID 720534 | 1,600 compounds, 63% hits | Potency, µM (titrated, usually from 46.1 µM), for inactives: at the highest dose activity, negative = inhibition, hits mostly inhibitors; further: potency means the concentration at half of the fitted maximal effect; on the % scale 0 is the no-effect control and ±100 the full control effect; nearly all actives have a fitted effect of over 65% in size
HepG2 tox-2 = counter-screen for TGF-b inhibitors: cytotoxicity in HepG2 cells. shares compounds with TGFb inhibitor. HepG2 CAGA-GFP viability, ATP luminescence, 18 h; cells stimulated with TGF-beta, 500 pg/mL. Potency, µM (doses to about 46.1 µM), inactives show at the top dose activity, negative = cytotoxicity, most hits filed as inhibitors. 1,600 compounds, 27% hits; further: potency means the concentration at half of the fitted maximal effect; on the % scale 0 is the no-effect control and ±100 the full control effect; nearly all actives have a fitted effect of over 70% in size
CCL64 TGFb inh = orthogonal confirmation of TGF-b inhibitors in CCL64 cells; shares compounds with TGFb inhibitor; CCL64 CAGA-GFP reporter, TGF-b stimulated, GFP fluorescence, 18 h; Potency, µM (doses to about 46.1 µM), without a hit: top-dose activity, negative = inhibition, most hits filed as inhibitors; 1,600 compounds, 41% hits; further: potency means the concentration at half of the fitted maximal effect; nearly all actives have a fitted effect of over 65% in size
TGFb COP inh = validation of TGF-b inhibitors in HepG2 COP promoter reporter | shares compounds with TGFb inhibitor | HepG2 COP-GFP TGF-b reporter, GFP fluorescence, 18 h; cells stimulated by added recombinant TGF-beta | Potency, µM (series often up to 46.1 µM), for inactives: at the highest dose activity, negative = inhibition, actives largely listed as inhibitors | 1,600 compounds, 3% hits; further: potency means the concentration at half of the fitted maximal effect; nearly all actives have a fitted effect of over 70% in size
* marks the source's active call; other numbers are inactive results; i = inactive; u = inconclusive; x = no result given; [ ] = remark or other dose. Unless noted, the call rests on the fitted dose curve; in most records, active means well fitted curve in the direction sought with a large enough effect; inconclusive means small, poorly fitted or top-dose-only effect, or another doubt; inactive means no such curve, though single readings can be large; an effect the other way counts as inactive or inconclusive.

SMILES | ATXN viability | HepG2 tox-1 | TGFb inhibitor | ATXN2 expr inh | Six1-Eya2 inh | CtBP-E1A inh | TGFb CAGA inh | HepG2 tox-2 | CCL64 TGFb inh | TGFb COP inh
O=C(Oc1ccc(Cl)c2cccnc12)c1ccco1 | i | -52% | 8.9µM* | -20% | -88* | -83* | -2% | -15% | 22% | 4%
CC(C)(C)c1ccc(Cn2cnc(-c3ccc([N+](=O)[O-])cc3)c2)cc1 | i | -21% | 8.9µM* | 13% | u | -8 | 21µM* | u | u | 51%
Fc1ccc(CN2CCN(C(=S)NCCc3ccccc3)CC2)c(Cl)c1 | i | -30% | 7.9µM* | -19% | -1 | 0 | u | -30% | u | 11%
Cc1nn(-c2ccccc2)c(C)c1CC(=O)NCC1Cc2cc(F)cc(-c3cccnc3)c2O1 (stereo not drawn) | i | x | x | x | x | x | x | x | x | x
OC(C[n+]1c(Cl)ccc2ccccc21)c1ccccc1 (stereo not drawn) | x | 3% | -3% | x | x | x | x | x | x | x
COc1ccccc1NS(=O)(=O)c1ccc(-c2cnc(C3CC3)o2)cc1 | i | -24% | 11µM* | x | -15 | x | u | u | u | 4%
CCOc1ccc(/C=C2\CCC(C3CCCC3)C2=O)cc1 (stereo not drawn) | i | 5% | 21% | 47% | -1 | 8 | x | x | x | x
CCOC(=O)C1=C[C@@H](C(C)(C)C)N(S(=O)(=O)c2ccc([N+](=O)[O-])cc2)[C@H]1c1ccccc1 | i | -15% | u | -20% | -21 | -28 | u | -3% | u | -1%
CC(C)c1cnc2c(c1SCC(=O)Nc1cccc([N+](=O)[O-])c1)c(=O)n(C)c(=O)n2C | x | -3% | u | x | x | x | x | x | x | x
COc1cc(NC(=O)c2cc(Cl)ccc2Cl)ccc1-c1cc2ccccc2oc1=O | i | -19% | -3% | -12% | 4 | 0 | x | x | x | x
Cc1ccccc1OCC(O)CNC1CCC(NCC(O)COc2ccccc2C)CC1 (stereo not drawn) | u | 1.8µM* | 5.6µM* | u | 2 | -19 | 4.6µM* | 5.2µM* | u | u
O=C(c1ccc2c(c1)OCCO2)N(Cc1cccnc1)c1nc2c(Cl)cccc2s1 | x | -20% | u | x | x | x | x | x | x | x
COc1ccccc1CCNCc1cc2cccc(C)c2nc1-c1cccs1 | i | x | x | x | x | x | x | x | x | x
Cc1ccccc1NC(=O)c1cc(C(=O)c2cc(Cl)ccc2O)cn(-c2ccccc2C)c1=O | u | -35% | 7.1µM* | -29% | -10 | -20 | 16µM* | u | 13µM* | 43%
COc1ccc2[nH]c3c(c2c1)CCN1C(=O)C(CC(=O)NCCC2=CCCCC2)C[C@H](C(=O)N(C(C)C)C(C)C)[C@@]31C (stereo partly drawn) | u | -70% | 10µM* | u | -29 | -18 | u | -20% | u | 39%
Cc1ccc(N(C)S(=O)(=O)c2cc(-c3cnc(C4CC4)o3)ccc2C)cc1 | i | -9% | -2% | u | -1 | 6 | x | x | x | x
COc1cccc(CNC(=O)c2c(OC)cc(=O)n3c2CCN(C(=O)C2CC24CCCC4)CC3)c1 (stereo not drawn) | i | x | x | x | x | x | x | x | x | x
Cc1ccc2nc3c(c(Nc4ccc5c(c4)OCCO5)c2c1)CCC3 | u | -20% | 3.5µM* | -34% | -9 | -26 | u | u | u | 78%
Cc1[nH]n2c(=O)cc(C(C)C)nc2c1-c1ccccc1 | u | -28% | -23% | -28% | 4 | 0 | x | x | x | x
CCN(CC)C(=O)[C@H]1CC(CC(=O)NCc2cccc(C(F)(F)F)c2)C(=O)N2CCc3c([nH]c4ccccc34)[C@]12C (stereo partly drawn) | x | -7% | 13µM* | u | -14 | -9 | 21µM* | u | 15µM* | 35%
O=[N+]([O-])c1cc2no[n+]([O-])c2cc1N1CCCCC1 | 5.3µM* | 5% | 2.8µM* | 9.5µM* | -30 | 1 | 1.6µM* | 6.5µM* | 3.7µM* | u
COc1ccc(CCNC(=O)c2c(O)nc3c(C)cccn3c2=O)cc1OC | i | -16% | 0% | -9% | x | x | x | x | x | x
COc1ccc(-c2cc(C(=O)Nc3sc4c(c3C#N)CCCC4)c3ccccc3n2)cc1 | i | -18% | -18% | 3% | 7 | -3 | x | x | x | x
O=C(NC(c1ccccc1)c1ccc2ccccc2n1)C1CCN(CCOc2ccc(Cl)cc2Cl)CC1 (stereo not drawn) | i | -93% | 10µM* | u | -15 | u | u | 18µM* | u | u
O=C1C=CC2(C=C1)O[C@H](Cc1ccccc1)[C@@H](Cc1ccccc1)O2 | 3µM* | -120% | 4.5µM* | u | -19 | 6 | 3.3µM* | 6.5µM* | 1µM* | u
CCCCOCCOc1nc(-c2ccc(C(=O)O)c(F)c2)sc1C | x | x | x | 30% | x | x | x | x | x | x
O=C(C1=C[C@@H](C2CCCCC2)C[C@@H](OCc2ccc(CO)cc2)O1)N1CCN(Cc2ccc3c(c2)OCO3)CC1 | u | 7% | 11µM* | u | -21 | -10 | 21µM* | -28% | u | 55%

Screening data as filed in PubChem.
